Experimental data published in PubChem BioAssay AID690 (Sanford-Burnham Center for Chemical Genomics, 2007).
Out of some 96,000 compounds screened, about 80 (0.08%) were called active. How the calls were made is not given here. The list is a sample of the results. Entries with a potency or affinity are not part of this list.

target: Alkaline phosphatase, placental type (Homo sapiens) (UniProt P05187); experiment: inhibition of human placental alkaline phosphatase – biochemical, luminescence, HTS (AID 690); conditions: purified PLAP, luminescent substrate; at 20 µM; stronger effect = higher value
Sequence (P05187 whole entry, looked up): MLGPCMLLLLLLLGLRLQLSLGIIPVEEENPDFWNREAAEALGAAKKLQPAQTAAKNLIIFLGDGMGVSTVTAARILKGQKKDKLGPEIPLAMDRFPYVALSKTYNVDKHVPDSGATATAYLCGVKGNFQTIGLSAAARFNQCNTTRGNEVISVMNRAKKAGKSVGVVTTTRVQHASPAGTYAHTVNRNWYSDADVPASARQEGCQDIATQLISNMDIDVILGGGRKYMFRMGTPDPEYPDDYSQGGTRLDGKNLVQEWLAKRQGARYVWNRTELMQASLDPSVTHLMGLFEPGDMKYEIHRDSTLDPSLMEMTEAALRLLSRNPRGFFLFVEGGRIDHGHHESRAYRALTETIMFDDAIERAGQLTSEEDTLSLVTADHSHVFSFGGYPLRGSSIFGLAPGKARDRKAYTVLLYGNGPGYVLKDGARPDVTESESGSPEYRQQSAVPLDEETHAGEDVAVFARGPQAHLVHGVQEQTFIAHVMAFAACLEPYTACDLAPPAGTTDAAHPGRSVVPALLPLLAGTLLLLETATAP

inhibition, inactive:
CN(C)c1ccc(/C=C/c2cc[n+]([O-])cc2)cc1 5.5%, C[n+]1ccc(/C=C/c2ccc(Br)cc2)cc1 33.9%, CN(C)c1nc(C(=O)NN)nc(N(C)C)n1 21.7%, CC1=C(/C=C/C(=O)O)C(C)(C)CCC1 -32.1%, O=C(COC(=O)c1ccc(Cl)c(S(=O)(=O)N2CCCC2)c1)NC1CCCC1 -44.5%, N#C/C(=C\c1ccc[nH]1)S(=O)(=O)c1ccccc1 -3.2%, CCn1cc(/C=C(/C#N)S(=O)(=O)c2ccccc2)cn1 -12.8%, Cc1ccc(S(=O)(=O)N[C@@H](CC(C)C)C(=O)NCc2ccco2)cc1 18.5%, CC1(C)OC(=O)C(=CNc2ccc(F)cc2)C(=O)O1 19.1%, O=C(Nc1ccc(F)cc1)c1ccccc1CC[N+](=O)[O-] 8.4%, Cc1cc(C)nc(NN2C(=O)/C(=C/c3ccccc3)SC2=S)n1 12.4%, COc1ccccc1/C=C1\SC(=S)N(Nc2nc(C)cc(C)n2)C1=O 0.7%, Cc1cc(C)n2nc(SCc3cc(=O)oc4cc(C)c(C)cc34)nc2n1 -31.2%, CC1(C)C(=O)Nc2ccccc2N1C(=O)COC(=O)CCSc1ccccc1 6.2%, COc1ccccc1-n1cnc(N)c1C(=O)c1ccccc1 4.4%, Cc1ccc(N2CCN(C(=O)c3ccccc3Br)CC2)c(C)c1 -48.2%, CCOC(=O)c1c(N2C(=O)Nc3cc(Cl)c(Cl)cc3N2O)sc2c1CCCCC2 -30.1%, CCOC(=O)c1c(-n2c(C)cc(C=O)c2C)sc2c1CCCC2 -34.6%, CCOC(=O)Nc1sc(C)nc1-c1ccccc1 5.8%, COC(=O)C1=C(C)N=C2SC(C)C(=O)N2C1c1cccc(F)c1 (centres undefined) -3.9%, CCOc1ccc(OCC)c(NS(=O)(=O)c2cccc3nsnc23)c1 -1.4%, Cn1c(C(=O)NCCN2CCOCC2)cc2sccc21 11.3%, COC(=O)c1ccc(/C=C/C(=O)c2ccc(OC)cc2)cc1 15.1%, COC(=O)c1ccc2c(c1)C(C)(C)C(/C=C/c1ccc(OC)c(OC)c1OC)=[N+]2C -29.3%, COC(=O)c1ccc(/C=C/C(=O)c2ccc(OC)c(OC)c2)cc1 5.6%, COC(=O)c1ccc2nc(C)c(C)nc2c1 8.5%, O=C(CCCCCN1C(=O)c2ccccc2C1=O)Nc1ccc(S(=O)(=O)N2CCCCC2)cc1 8.2%, c1ccc(Cc2nn3c(Cn4nnc5ccccc54)nnc3s2)cc1 15.9%, COc1ccc(CCNC(=O)C2CC(=O)N(C3CCCC3)C2)cc1OC (centres undefined) -44.7%, Cc1cc(=O)n2c(ccc3ccccc32)c1C#N 8.7%, CCC(C)(C)NC(=O)C(c1cccs1)N(CC1CCCO1)C(=O)Cn1nnc2ccccc21 (centres undefined) -0.8%, Cc1cc(C)cc(NC(=O)CSc2nnc(-c3ccccc3)n2N)c1 -9.3%, Nc1c(-c2ccc(Cl)cc2)cnn1-c1cccc([N+](=O)[O-])c1 2.9%, COc1ccc(C(=O)O/N=C(\C)c2ccccc2)cc1 2.4%, c1ccc(Nc2ccccn2)cc1 4.3%, c1ccc(Nc2cc(Nc3ccccc3)[nH]n2)cc1 11.7%, Cc1cc(-c2ccccc2)n2nc(C)c(C#N)c2n1 -0.5%, C=CCOC(=O)C1=C(C)NC(=O)NC1/C=C/c1ccccc1 (centres undefined) 16.7%, O=C(Cn1ccc2ccccc2c1=O)NCCC(=O)NC1CCN(Cc2ccccc2)CC1 -48.7%, O=C(N1CCOCC1)N1CCC(n2nnc3cc(F)ccc32)CC1 -19.8%, O=C(NCc1ccccc1)c1ccc(-c2ccc(F)cc2)o1 3.6%, COc1ccc(-c2noc(-c3ccc(Br)o3)n2)cc1OC 29%, COc1ccc(-c2nc(-c3ccc(Br)o3)no2)cc1OC -40.2%, Cc1ccc(CNC(=O)c2ccc(C#CC(C)(C)O)s2)cc1 20.2%, O=C(CNS(=O)(=O)/C=C/c1ccccc1)OCC(=O)N1CCC(Cc2ccccc2)CC1 -18.3%, Cc1nc2c3cnn(-c4ccccc4)c3ncn2n1 41.1%, c1ccc(-n2ncc3c2ncn2nnnc32)cc1 -8.9%, CC(C)C1N=C2c3ccccc3N=C(SCC(=O)NCCc3ccc(S(N)(=O)=O)cc3)N2C1=O (centres undefined) -3.1%, CC(C)C1N=C2c3ccccc3N=C(SCC#N)N2C1=O (centres undefined) -3.7%, CCn1c(CSc2nc3ccccc3s2)nnc1SCC(=O)c1ccc(O)cc1O -26.1%, COc1ccc(-n2nnnc2SCC(=O)c2cccc(OC)c2)cc1 8.8%, C=CCn1c(SCC(=O)c2ccc(OC)cc2)nnc1-c1cc2cccc(OC)c2o1 21.9%, CCn1c(SCC(=O)C(C)(C)C)nnc1-c1ccccc1OC 5.6%, C=CCn1c(SCC(=O)Nc2ccc3c(c2)OCO3)nnc1-c1ccccc1OC -54.3%, CCOC(=O)CNC(=O)CSc1nnc(-c2ccccc2OC)n1CC -10.2%, CCn1c(CSc2nc3ccccc3s2)nnc1SCC(=O)c1ccc(Cl)cc1 -26.1%, COc1ccc(-n2nnnc2SCC(N)=O)cc1 20.8%, COc1ccc(CNc2n[nH]c(NCc3ccc(OC)c(OC)c3)n2)cc1OC -86.4%, O=C(CC1(O)C(=O)Nc2ccccc21)c1cccnc1 (centres undefined) 26.9%, COc1cc2c(cc1NC(=O)CSc1nnnn1-c1ccccc1)oc1ccccc12 21.8%, CCc1ccc(C(=O)COC(=O)C(Cc2ccccc2)NC(=O)c2ccc(Cl)cc2)cc1 (centres undefined) -8.9%, CCc1ccc2nc3c(c(C(=O)O)c2c1)CCC3 7.8%, Cc1ccc(S(=O)(=O)N2CCC(=O)N2)cc1 -17.1%, CCCc1nc(NCc2ccccn2)c2nnn(Cc3ccccc3F)c2n1 -1.1%, COc1ccc(NC(=O)Cc2cccs2)c(OC)c1 9.5%, O=C(Cc1n[nH]c(=O)[nH]c1=O)N/N=C/c1ccccc1 -5.4%, CCn1c(SCC(=O)O)nnc1-c1ccccc1 -9.1%, CCn1c(SCC(=O)c2ccc(O)c(O)c2)nnc1-c1ccc(C)cc1 -7.9%, Cc1ccccc1CSc1nccn1-c1ccccc1 19%, COc1ccc(C2=Nn3c(nnc3-c3ccco3)SC2)cc1OC 14.5%, COc1ccc(C2=Nn3c(nnc3-c3ccco3)SC2)cc1 -72.6%, COc1cccc(C2=Nn3c(nnc3-c3ccccc3O)SC2)c1 -37.4%, COc1ccc(-c2nnc3n2N=C(c2cccc(Br)c2)CS3)cc1OC 7.3%, CCOC(=O)CC1C(=O)NCCN1C(=O)c1cccc(C(F)(F)F)c1 (centres undefined) 4.8%, COc1ccc(S(=O)(=O)NCC(=O)N(CC(=O)NCC2CCCO2)c2cc(C)ccc2C)cc1 (centres undefined) -64.9%, Cc1ccc(Cn2nnnc2CN2CCC(c3nc4ccc(Cl)cc4[nH]3)CC2)cc1 -87.9%, Cc1cc2nc(C3CCN(Cc4nnnn4Cc4ccccc4)CC3)[nH]c2cc1C -140%, COCCCNC(=O)CCn1c(=O)c2ccccc2n(CC(=O)Nc2cc(Cl)ccc2C)c1=O 7.1%, Cc1c(O)ccc(C(=O)COc2ccccc2F)c1O 8.2%, C=CCNc1ncnc2ccccc12 7.5%, Cc1ccc(N2Cc3ccccc3OC(C)C2=O)cc1 (centres undefined) -23.8%, Cc1cn2c(-c3cccnc3)nnc2s1 3.7%, CCCn1c(=O)[nH]c(=O)c2c1nc(-c1ccc(OC(F)F)cc1)n2CCN1CCOCC1 12.5%, COCc1[nH]nc2c1C(c1ccc(OC)c(OC)c1)C(C#N)=C(N)O2 (centres undefined) -0.8%, CCCc1[nH]nc2c1C(c1cc(OC)cc(OC)c1)C(C#N)=C(N)O2 (centres undefined) -45.4%, COCc1[nH]nc2c1C(c1ccc(OC)cc1)C(C#N)=C(N)O2 (centres undefined) 6.1%, CCCc1[nH]nc2c1C(c1cccc(OC)c1)C(C#N)=C(N)O2 (centres undefined) -46.3%, CC(=O)N(C)c1ccc(NC(=O)/C=C/c2ccccc2Cl)cc1 0.9%, CCC1=C(OC(=O)c2ccccc2)C(C)(C)C(c2ccccc2)OC1=O (centres undefined) 22.6%, CC1=C(C(N)=O)C(c2ccncc2)n2nc(-c3ccccc3Cl)nc2N1 (centres undefined) 8.9%, CCOC(=O)c1ccc(CNC(=O)Cn2nnc(-c3ccc(C)cc3)n2)o1 1.5%, COC(=O)c1ccc(C)c(NC(=O)Cn2cnc3ccccc3c2=O)c1 5.9%, CCN=c1scc(-c2ccco2)n1/N=C/c1ccc(O)cc1 -11.5%, CCN=c1scc(-c2ccco2)n1/N=C/c1ccc(OC)c(O)c1 -2.2%, CCc1ccc(CN2CCN(S(=O)(=O)Cc3ccccc3)CC2)cc1 11.5%, CC(=O)Nc1ccc(-c2cc3ccccc3o2)cc1 0.5%, Cc1ccccc1C(=O)c1cccn1CC(=O)NCC1CCCO1 (centres undefined) -11.1%, COc1cccc(/C=C2\N=C3CCCCCN3C2=O)c1 2.1%, COc1ccc(/C=C2\N=C3CCCCCN3C2=O)cc1OC -6.1%
